{"source": "the supplement of paper PMC3334620", "note": "The full ranking holds about 33,000 sequences; the median of “E-score (-0.5 to 0.5)” is about -8e-05, and the highest 2% start at about 0.23. This excerpt belongs to a sample that is enriched for the highest values."}
{"target": "T1, Nrg2 (UniProt P38082)", "T1 sequence": "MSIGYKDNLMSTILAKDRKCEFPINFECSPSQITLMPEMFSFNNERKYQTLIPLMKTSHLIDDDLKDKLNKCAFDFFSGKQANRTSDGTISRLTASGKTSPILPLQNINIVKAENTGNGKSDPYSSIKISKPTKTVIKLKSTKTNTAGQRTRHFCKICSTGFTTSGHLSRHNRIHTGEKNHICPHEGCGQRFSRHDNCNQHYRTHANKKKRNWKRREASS", "test": "PBM E-score (8-mer binding enrichment) (E-score (-0.5 to 0.5)); higher = stronger / more preferred TF binding", "details": "protein concentration: 100 nM; construct: GST-full length", "description": "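Universal 'all 10-mer' protein binding microarrays (Agilent AMADID 015681) probed with GST-tagged S. cerevisiae TFs (full-length or DBD) made by in vitro transcription/translation (PURExpress), about 100-200 nM. Bound TF was detected with fluorescent anti-GST. Each ungapped 8-mer (which stands for itself and its reverse complement) is scored by the PBM enrichment score (E-score), a modified Wilcoxon-Mann-Whitney statistic from -0.5 to +0.5, computed with the Universal PBM Analysis Suite. Scale: above 0.35 generally sequence-specific binding.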"}
{"sequence": "CAAGGGAG", "PBM E-score": -0.0764}
{"sequence": "TATACTGA", "PBM E-score": 0.261}
{"sequence": "CGCTGGCA", "PBM E-score": 0.0236}
{"sequence": "CTTAGAAC", "PBM E-score": 0.0319}
{"sequence": "CGCCCCAG", "PBM E-score": 0.0362}
{"sequence": "GTCCATGA", "PBM E-score": -0.237}
{"sequence": "ACAGAGGC", "PBM E-score": -0.172}
{"sequence": "AGCGCGAG", "PBM E-score": 0.0635}
{"sequence": "CACTTCAC", "PBM E-score": -0.0837}
{"sequence": "ACAGAGGA", "PBM E-score": 0.00257}
{"sequence": "CATGGCCG", "PBM E-score": 0.258}
{"sequence": "CATAAATA", "PBM E-score": 0.046}
{"sequence": "CAGTATCA", "PBM E-score": -0.0774}
{"sequence": "AAGCGCAA", "PBM E-score": 0.147}
{"sequence": "TCAGACGA", "PBM E-score": 0.119}
{"sequence": "CTGATCTA", "PBM E-score": 0.00323}
{"sequence": "GCCTAAGA", "PBM E-score": -0.0546}
{"sequence": "ATCCTGAG", "PBM E-score": 0.0135}
{"sequence": "AGATTATA", "PBM E-score": 0.0559}
{"sequence": "GATTCGAA", "PBM E-score": 0.256}
{"sequence": "GATTAATA", "PBM E-score": 0.29}
{"sequence": "ATTTCCAG", "PBM E-score": 0.0415}
{"sequence": "CACAGGGA", "PBM E-score": 0.139}
{"sequence": "CAAGAACA", "PBM E-score": 0.007}
{"sequence": "CATACATA", "PBM E-score": 0.219}
{"sequence": "AGTATAAC", "PBM E-score": -0.131}
{"sequence": "ACAAGAAC", "PBM E-score": 0.262}
{"sequence": "CTTCGCGC", "PBM E-score": 0.232}
{"sequence": "GTGCTGTA", "PBM E-score": -0.0149}
{"sequence": "CTCAGGGC", "PBM E-score": 0.157}
{"sequence": "AATTCAAG", "PBM E-score": 0.0675}
{"sequence": "CAATTCGA", "PBM E-score": -0.135}
{"sequence": "GCACTAGA", "PBM E-score": -0.0716}
{"sequence": "ATTTATTA", "PBM E-score": 0.273}
{"sequence": "AAGATCTT", "PBM E-score": -0.0257}
{"sequence": "AGCCGCCC", "PBM E-score": -0.0653}
{"sequence": "AGGGGCAT", "PBM E-score": 0.00378}
{"sequence": "ACCAAGGA", "PBM E-score": -0.0125}
{"sequence": "ACTCGGAC", "PBM E-score": 0.0898}
{"sequence": "ACCCTTGA", "PBM E-score": 0.242}
{"sequence": "AAACCGCG", "PBM E-score": 0.266}
{"sequence": "AGTTGGCA", "PBM E-score": 0.1}
{"sequence": "AAGGCCTC", "PBM E-score": -0.0691}
{"sequence": "CTGTAGGA", "PBM E-score": 0.0349}
{"sequence": "GTTAGGCA", "PBM E-score": -0.146}
{"sequence": "AGACCGTA", "PBM E-score": -0.242}
{"sequence": "GAGTATTA", "PBM E-score": 0.00698}
{"sequence": "ATAGCCGG", "PBM E-score": -0.145}
{"sequence": "ACGGAAAT", "PBM E-score": 0.244}
{"sequence": "CATTCGCA", "PBM E-score": -0.0034}
{"sequence": "CAAACAGC", "PBM E-score": 0.00877}
{"sequence": "AATCAGGG", "PBM E-score": 0.0765}
{"sequence": "AACCTTAG", "PBM E-score": -0.109}
{"sequence": "TATCCACA", "PBM E-score": 0.131}
{"sequence": "ACCGCAGA", "PBM E-score": -0.0429}
{"sequence": "AGATACTG", "PBM E-score": 0.242}
{"sequence": "GGGTTTAC", "PBM E-score": -0.0342}
{"sequence": "ATTAGTTA", "PBM E-score": 0.268}
{"sequence": "CGAGTTAA", "PBM E-score": 0.264}
{"sequence": "GATATCGA", "PBM E-score": 0.0243}
{"sequence": "ATATTAAG", "PBM E-score": 0.0738}
{"sequence": "ACTGGCCT", "PBM E-score": -0.0393}
{"sequence": "AACCTCTA", "PBM E-score": -0.1}
{"sequence": "AAAGATAC", "PBM E-score": 0.232}
{"sequence": "AACAAAGT", "PBM E-score": 0.26}
{"sequence": "ATTGCGCA", "PBM E-score": 0.143}
{"sequence": "GTAGAGTA", "PBM E-score": -0.0442}
{"sequence": "GTGATGAA", "PBM E-score": 0.0611}
{"sequence": "AGAATACC", "PBM E-score": 0.191}
{"sequence": "CTATAGGA", "PBM E-score": -0.0776}
{"sequence": "GCAAGAAC", "PBM E-score": 0.188}
{"sequence": "CGCAACTC", "PBM E-score": 0.147}
{"sequence": "GTATGAGA", "PBM E-score": 0.133}
{"sequence": "CAGTGAAG", "PBM E-score": -0.0253}
{"sequence": "CCCTGACG", "PBM E-score": 0.138}
{"sequence": "CCTAACTC", "PBM E-score": -0.0633}
{"sequence": "CTTTACTA", "PBM E-score": 0.26}
{"sequence": "CAACAGGG", "PBM E-score": 0.312}
{"sequence": "GGTATTTA", "PBM E-score": 0.0832}
{"sequence": "GAGCTACA", "PBM E-score": -0.114}
{"sequence": "ATAGTAAA", "PBM E-score": 0.203}
{"sequence": "AGCCTGTG", "PBM E-score": -0.118}
{"sequence": "CCCATGGA", "PBM E-score": -0.00741}
{"sequence": "GTCGCGAC", "PBM E-score": 0.37}
{"sequence": "ACCGCAAC", "PBM E-score": 0.269}
{"sequence": "GATACCTA", "PBM E-score": 0.256}
{"sequence": "ACCCTGTC", "PBM E-score": 0.201}
{"sequence": "CGCCCTAA", "PBM E-score": -0.171}
{"sequence": "ATTTACTG", "PBM E-score": 0.107}
{"sequence": "ATTAATGC", "PBM E-score": 0.0582}
{"sequence": "AGGTTCAG", "PBM E-score": 0.0524}
{"sequence": "TGACGGAA", "PBM E-score": -0.00402}
{"sequence": "CGGATAAC", "PBM E-score": 0.05}
{"sequence": "CGACAATC", "PBM E-score": 0.009}
{"sequence": "ACAGAGAC", "PBM E-score": 0.00483}
{"sequence": "AGTCTTGA", "PBM E-score": -0.0377}
{"sequence": "GCAATAAA", "PBM E-score": 0.269}
{"sequence": "GGCGAGCC", "PBM E-score": -0.0861}
{"sequence": "ATTTTCTC", "PBM E-score": 0.106}
{"sequence": "GATACATC", "PBM E-score": 0.134}
{"sequence": "AATTAATG", "PBM E-score": 0.182}
{"sequence": "AGATGGCA", "PBM E-score": 0.0923}
{"sequence": "ATAATACC", "PBM E-score": 0.171}
{"sequence": "ACGGTTAG", "PBM E-score": -0.312}
{"sequence": "CACCTCTC", "PBM E-score": -0.0403}
{"sequence": "ATAGTAGC", "PBM E-score": 0.25}
{"sequence": "AGGCCCCT", "PBM E-score": 0.0783}
{"sequence": "AAATGCGG", "PBM E-score": 0.0989}
{"sequence": "CCTCTCTA", "PBM E-score": -0.294}
{"sequence": "CAGGTTAA", "PBM E-score": -0.0788}
